Screening results (PubChem)
TGFb inhibitor – TGF-b pathway inhibition; HepG2 CAGA-GFP TGF-b/SMAD3 reporter, GFP fluorescence, 18 h; TGF-beta stimulated, 500 pg/mL final; AID 588855; hit rate 1.2% among 410,000; Potency, µM (top dose mostly 46.1 µM), for the others: at the highest dose activity, negative = inhibition, most hits filed as inhibitors; also: potency is read from the fitted curve at half-maximal effect; % is scaled to controls: 0 for no effect and ±100 for the full control effect; nearly all actives have a fitted effect of over 65% in size
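HEPG2 CAGA-GFP, 1000 cells/well; 2 h settle, 37 C; cpd via pin tool; TGF-b 500 pg/mL final; 18 h, 37 C; GFP imaging ex488/em500-530; %Activity normalised to -TGF-b and +DMSO controls; CRC fit, curve class.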
ASM inhibitor – inhibitors of human secretory acid sphingomyelinase. hit rate 0.006% among 340,000. placental ASM, HMU-PC fluorogenic substrate, 60 min. P17405. Potency, µM (top dose mostly 57.5 µM), inactives show at the highest dose activity change, negative = inhibition, most hits filed as inhibitors; also: potency is read from the fitted curve at half-maximal effect
Target sequence (P17405 47-631 limits assumed): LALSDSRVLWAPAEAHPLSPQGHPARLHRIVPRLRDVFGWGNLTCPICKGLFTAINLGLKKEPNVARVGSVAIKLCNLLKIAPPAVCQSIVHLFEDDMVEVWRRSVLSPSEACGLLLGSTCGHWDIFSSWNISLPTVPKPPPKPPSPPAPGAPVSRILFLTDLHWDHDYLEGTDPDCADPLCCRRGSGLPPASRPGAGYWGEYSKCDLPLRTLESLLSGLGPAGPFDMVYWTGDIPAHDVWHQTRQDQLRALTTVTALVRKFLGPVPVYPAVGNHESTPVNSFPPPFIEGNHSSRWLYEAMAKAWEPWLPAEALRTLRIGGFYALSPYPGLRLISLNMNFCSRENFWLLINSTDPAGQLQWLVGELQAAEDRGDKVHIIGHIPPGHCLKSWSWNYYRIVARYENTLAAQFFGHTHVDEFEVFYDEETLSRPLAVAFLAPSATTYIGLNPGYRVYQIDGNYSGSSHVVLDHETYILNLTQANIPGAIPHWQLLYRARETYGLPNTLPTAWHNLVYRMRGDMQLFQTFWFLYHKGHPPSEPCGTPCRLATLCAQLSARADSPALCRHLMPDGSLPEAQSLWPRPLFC
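Human placenta-derived ASM preincubated with compound 10 min at room temperature, then reacted with 9 uM (final) fluorogenic HMU-PC substrate for 60 min at 37 C. Stop solution raises pH to 10; fluorescence read at Ex 386/Em 447 nm.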
TDP1 cell noCPT – qHTS for Inhibitors of human tyrosyl-DNA phosphodiesterase 1 (TDP1): qHTS in cells in absence of CPT; DT40 Tdp1-/- hTDP1 cells, no CPT, ATP luminescence, 48 h; hit rate 15% among 420,000; Potency, µM (series often up to 46.2 µM), without a hit: at the highest dose activity change, negative = growth inhibition, actives largely listed as inhibitors; also: potency is read from the fitted curve at half-maximal effect; % is scaled to controls: 0 for no effect and ±100 for the full control effect; nearly all actives have a fitted effect of over 55% in size
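No-CPT arm: Tdp1-/-;hTDP1 DT40 cells (400/well) plus compounds, incubated ≥48 hr at 37 °C. Readout CellTiter-Glo luminescence.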
TDP1 cell CPT – DT40-hTDP1 cell growth loss with CPT | chicken DT40 Tdp1-/-;hTDP1 cells + 20 nM CPT, ATP luminescence, 48 h | Potency, µM (series often up to 46.2 µM), without a hit: top-dose activity change, negative = growth inhibition, actives largely listed as inhibitors | hit rate 12% among 420,000 | AID 686979; also: potency is read from the fitted curve at half-maximal effect; % is scaled to controls: 0 for no effect and ±100 for the full control effect; nearly all actives have a fitted effect of over 55% in size
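Chicken DT40 Tdp1-/- cells complemented with human TDP1, 400 cells/well, exposed to compounds plus 20 nM camptothecin for at least 48 h at 37 C; viability read as ATP content by CellTiter-Glo luminescence.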
HepG2 viability – HepG2 cytotoxicity, counter-screen for TGF-b inhibitors; HepG2 CAGA-GFP viability, ATP luminescence, 18 h; Potency, µM (doses to about 46.1 µM), for inactives: at the highest dose activity change, negative = cytotoxicity, usual class: cytotoxic; hit rate 0.76% among 410,000; also: potency is read from the fitted curve at half-maximal effect
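CellTiter-Glo luminescence gave cytotoxicity after 18 hours at 37 degrees C. The cells were HepG2 CAGA-GFP in 1% FBS DMEM, stimulated with 500 pg/mL TGF-beta after compound addition. %Activity was normalised to no-cell wells (complete cell-killing) and DMSO (no toxicity), and curves were fitted and classified.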
IL1B secr inh – blocks inflammasome-driven IL-1 beta release; THP-1 LPS/ATP IL-1B secretion, AlphaLISA, 16 h; active compounds read low; activity change, % at 57.5 µM; hit rate 4.7% among 360,000; AID 743279; in the data active = activity change below about -50%; inconclusive = mostly about -30% to -49%; also: % is scaled to controls: 0 for no effect and ±100 for the full control effect
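Secreted IL-1B measured by AlphaLISA bead assay after 16 h compound exposure of THP-1 cells; compounds (final up to 57.5 uM) added 1 h before LPS (250 ng/mL) and ATP (1.25 mM) stimulation; lower signal means less secretion.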
Active calls of the source: *; ? = inconclusive; . = not tested or not shown; [ ] = remark or other dose. An excerpt weighted towards active compounds, which were near 19% of everything screened. Unless noted, calls follow the shape of the dose curve; as a rule, active = well fitted curve in the direction sought with a large enough effect; inconclusive = small, poorly fitted or top-dose-only effect, or another doubt; inactive = no such curve, though single readings can be large; an effect the other way counts as inactive or inconclusive.

SMILES	TGFb inhibitor	ASM inhibitor	TDP1 cell noCPT	TDP1 cell CPT	HepG2 viability	IL1B secr inh
COc1cccc(-c2cnc(C(O)c3cccc(CN4CCCCC4)c3)[nH]2)c1 (configuration not stated)	-3.3%	.	-16.3%	?	-2.8%	-7.8
CCOC(=O)c1cnc2ccc(C(=O)OC)cc2c1Nc1ccc(N2CCOCC2)cc1	8.1%	.	11.6µM*	10.3µM*	-32.7%	.
O=C(O)c1ccc(Cn2cnc3c(=O)[nH]cnc32)cc1	?	0.4%	0.3%	6.6%	4.3%	14.0
Cc1cccc(N2C(=O)c3cccc4c(N)ccc(c34)C2=O)c1	183.7%	-3.9%	-25.7%	?	1.6%	-58.4*
COc1ccc(NC(=O)c2cc(C3CCCCN3C(=O)c3ccccc3)on2)c(C)c1 (configuration not stated)	-29.7%	.	9.2µM*	18.4µM*	-24.0%	11.0
Cc1cccc(CNC(=O)c2ccc(NC(=O)N3CC(C)Sc4ccccc43)cc2)c1 (configuration not stated)	0.7%	.	16.4µM*	20.6µM*	-0.6%	.
COc1cccc(-n2c(=O)c3c4c(sc3n(Cc3ccccc3C#N)c2=O)CCCC4)c1	-4.0%	.	-14.5%	6.4%	-2.1%	.
O=C(Nc1cc(-c2ccccc2)[nH]n1)c1ccccc1F	-5.9%	1.3%	?	-26.8%	-72.0%	-57.3*
COc1cccc(NC(=O)CCS(=O)(=O)c2ccc3c(c2)oc(=O)n3C)c1	23.7%	0.3%	-25.0%	0.6%	-1.8%	0.8
O=C1[C@H]2[C@@H](c3ccccc3)N[C@]3(CCCN(Cc4ccc(C(F)(F)F)cc4)C3=O)[C@H]2C(=O)N1Cc1ccccc1	?	.	?	18.4µM*	-31.5%	-28.5
CCN(CC)CCN(C)C(c1cc2ccccc2o1)c1nnnn1C(C)(C)C (configuration not stated)	.	.	?	?	.	12.6
CC(C)(C)c1ccc(C(=O)C[n+]2cccc(Br)c2)cc1	-13.3%	.	?	?	-20.7%	.
CCCCN1C(=O)C(=O)N(CC(=O)N2CCc3ccccc32)C1=O	0.0%	-1.6%	-19.6%	-13.0%	3.3%	3.0
CC1CCOC(c2coc3ccccc3c2=O)O1 (configuration not stated)	?	6.3%	-10.4%	-4.0%	-28.1%	-4.2
COc1cccc(-c2ccc3c(c2)O[C@H](CN(C)C(=O)c2ccccc2F)[C@H](C)CN([C@H](C)CO)S3(=O)=O)c1	-7.5%	.	20.6µM*	?	3.2%	-28.7
O=C(O)C1CSC(c2coc3ccccc3c2=O)N1 (configuration not stated)	?	91.3%	?	25.9µM*	0.0%	1.2
CCOC(=O)N1CCN(Cc2ccc3c(c2)CN(C(=O)c2sc(C)nc2C)CCO3)CC1	.	.	16.4µM*	-8.4%[9.04 µM]	.	.
O=C(Nc1cccc(F)c1)c1ccc(S(=O)(=O)N2CCCCC2)cc1	-3.4%	-4.6%	?	?	-6.2%	-5.9
COc1ccc(N2C(=O)C3C4C=CC(CC4)C3C2=O)c([N+](=O)[O-])c1 (configuration not stated)	-16.0%	-3.2%	-37.5%	?	-50.0%	-15.2
CC(=O)Nc1ccc2c(c1)nc(C)n2Cc1ccccc1	-0.9%	2.4%	1.0%	9.9%	10.2%	-6.0
NNC(=O)c1cc(Cl)ccc1Cl	-26.9%	7.5%	8.5%	-0.4%	-12.9%	1.0
O=C(CCNc1cccc(Cl)c1)c1cccs1	-13.8%	-0.8%	14.6µM*	10.3µM*	-4.2%	0.0
Cc1ccc(C(C)C)c(OCC(O)CNC2CCCC2)c1 (configuration not stated)	-19.5%	0.1%	16.4µM*	23.1µM*	-104.3%	-51.2*
O=C(CCCOc1ccc(Cl)cc1Cl)N/N=C/c1ccccc1	?	-12.5%	?	?	-58.2%	-20.7
Cc1ccc(Cn2c(C(=O)O)c(CNCc3ccc(OC(C)C)cc3)c3ccc(C)cc32)cc1	?	.	?	16.4µM*	-106.0%	.
SMILES	TGFb inhibitor	ASM inhibitor	TDP1 cell noCPT	TDP1 cell CPT	HepG2 viability	IL1B secr inh
CN(C)c1cccc(CNC(=O)c2csc([C@@H]3C[C@H](O)[C@@H](CO)O3)n2)c1	-0.9%	.	1.7%	-17.9%	-15.8%	-10.9
CCOC(=O)c1ccc(NC(=O)CSc2nc3ccccc3c(=O)n2CCNC(C)=O)cc1	3.1%	.	-17.5%	-4.5%	-4.5%	.
COc1cccc(CNC(=O)c2ccc(-c3nc(CSc4ccccc4)c(C)o3)cc2)c1	12.9%	.	?	-20.0%	1.0%	.
CCOC(=O)C1=C(COC(=O)CCOc2ccccc2)NC(=O)NC1C (configuration not stated)	-2.6%	-3.9%	23.1µM*	23.1µM*	-4.1%	4.8
COc1ccc(CCN2C(=O)CSC2c2cccc([N+](=O)[O-])c2)cc1OC (configuration not stated)	-1.8%	-2.7%	?	?	-3.3%	-1.2
O=C(Cn1nc(C(F)(F)F)c2c1CCCC2)Nc1ccc(Br)cc1	-10.1%	.	?	?	-43.4%	.
NNC(=O)c1ccc2c(c1)S(=O)(=O)NNC2=O	-0.2%	5.6%	-12.6%	-26.1%	4.9%	18.3
Fc1ccc(C(c2nnnn2C2CCCC2)N2CCN(Cc3ccccc3)CC2)cc1 (configuration not stated)	9.6%	-0.5%	?	18.4µM*	-2.8%	-53.6*
Cc1[nH]c2ccc(F)cc2c1CCN(Cc1cccnc1)C(=S)Nc1cccc(F)c1	?	-8.4%	-53.8%	?	-2.8%	-14.5
Cc1ccc(OCCCCN(C)Cc2ccccc2)c(Br)c1	?	-1.0%	18.4µM*	23.1µM*	-84.6%	-97.6*
COC(=O)c1ccc(Oc2nc3c(c(=O)n(C)c(=O)n3C)n2C(C)C)cc1	0.0%	.	-23.2%	?	-77.3%	.
CC(=O)N1CCSc2ccc(S(=O)(=O)NCc3ccc(F)cc3)cc21	-11.9%	-0.3%	?	?	-26.1%	44.2
CCCCN(CC)CCCNC(=O)c1cn(CC)c2ccc(S(=O)(=O)N3CCc4ccccc4C3)cc2c1=O	?	-2.4%	18.4µM*	16.4µM*	-18.9%	.
CCOc1cc(N2CCOCC2)c(OCC)cc1NC(=O)c1ccc(F)c(S(=O)(=O)N2CCOCC2)c1	0.0%	-0.5%	-4.0%	-9.5%	-0.1%	17.1
Cc1ccc(-c2nnc(OCC3CCCO3)c3ccccc23)cc1 (configuration not stated)	-3.9%	-0.8%	18.4µM*	?	-16.1%	-66.5*
COc1ccc(C2C(=O)N(C3CCCCC3)CC(=O)N2CCc2ccc(C)cc2)cc1OC (configuration not stated)	-1.1%	.	?	?	-18.7%	.
CC(C)(C)OC(=O)NCCCCCc1nnc(SCc2ccccc2)o1	11.3%	-2.8%	?	?	9.4%	?
OCCn1ccc(-c2ccccc2OCc2ccc(F)cc2)n1	-10.7%	-0.9%	20.6µM*	?	-7.6%	-8.4
